D1 antag: antagonists of human D1 dopamine receptor; P21728; HEK293 TREx D1 cells, calcium flux, dopamine EC80; hits give low values; activity change, negative = inhibition, % at 10 µM; hit rate 3.2% among 360,000; in the data active = activity change below about -30%; note: % is set by controls: 0 for no effect and ±100 for the full control effect
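Tetracycline-induced HEK293 Trex D1 cells, force-coupled to calcium, dye-loaded; compounds added and read 180 s, then EC80 dopamine added and calcium flux tracked kinetically another 180 s.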
D1 PAM: human D1 dopamine receptor positive modulation; P21728; hit rate 0.036% among 360,000; HEK293 TREx D1 cells, calcium flux, dopamine EC20 potentiation; potentiation, % at 10 µM; in the data active = potentiation above about 30%; note: 0% is about no effect
USP2a block: USP2a (human) protease inhibition; Potency, µM (titrated, usually from 38.3 µM), for the others: at the top dose activity change, negative = inhibition, actives largely listed as inhibitors; USP2 core, Ub-CHOP2 coupled fluorogenic reporter, 485/531; AID 463254; O75604; hit rate 0.01% among 330,000;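 note: potency is the fitted concentration of half-maximal effect; plate controls were DMSO wells for no effect and full inhibition by NEM control for full effect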
Target sequence (O75604 whole entry, looked up): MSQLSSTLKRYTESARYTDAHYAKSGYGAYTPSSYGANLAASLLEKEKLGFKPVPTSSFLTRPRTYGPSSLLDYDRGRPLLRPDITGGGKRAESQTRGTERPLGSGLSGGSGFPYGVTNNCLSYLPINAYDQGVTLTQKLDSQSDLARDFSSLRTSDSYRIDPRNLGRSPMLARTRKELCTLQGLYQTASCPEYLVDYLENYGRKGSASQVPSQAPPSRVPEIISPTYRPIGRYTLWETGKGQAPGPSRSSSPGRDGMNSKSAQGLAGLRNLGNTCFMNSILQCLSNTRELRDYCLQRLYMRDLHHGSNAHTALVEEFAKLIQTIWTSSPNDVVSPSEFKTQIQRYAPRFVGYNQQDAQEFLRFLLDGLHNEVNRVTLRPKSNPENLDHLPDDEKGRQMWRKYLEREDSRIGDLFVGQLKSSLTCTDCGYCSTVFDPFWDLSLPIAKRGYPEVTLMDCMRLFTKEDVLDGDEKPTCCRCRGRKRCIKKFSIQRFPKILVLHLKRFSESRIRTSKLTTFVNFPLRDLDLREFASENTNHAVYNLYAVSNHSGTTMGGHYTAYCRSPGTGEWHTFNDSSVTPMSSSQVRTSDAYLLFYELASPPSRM
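Cell-free coupled assay: 10nM USP2 core preincubated 30min RT with compound in Tris-HCl pH 8.0/CaCl2/CHAPS buffer, then 25nM Ub-CHOP2 and 25nM reporter substrate; fluorescence (Ex 485/Em 531) read after 60min RT, normalized to NEM inhibition, concentration-response curves fitted.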
Eya2 phos inh: blocks the phosphatase activity of human Eya2; Potency, µM (top dose mostly 76.9 µM), for inactives: at the top dose activity, negative = inhibition, hits mostly inhibitors; recombinant Eya2, OMFP fluorescence dephosphorylation (OMFP is methylfluorescein phosphate); O00167; hit rate 0.006% among 330,000; note: potency is the fitted concentration of half-maximal effect; % is set by controls: 0 for no effect and ±100 for the full control effect
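Eya2 (0.2 uM) preincubated 10 min at ambient with compound, then OMFP substrate added at 50 uM; 10 min reaction in 50 mM HEPES pH 7.5, 50 mM NaCl, 5 uM MgCl2, 0.05% BSA, 1 mM DTT. Fluorescence read at Ex 485/Em 525 nm.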
GALK inh: blocks human galactokinase activity; P51570; Purified GALK, Kinase-Glo residual ATP luminescence; Potency, µM (top dose mostly 57.5 µM), for inactives: top-dose activity change, negative = inhibition, usual class: inhibitors; hit rate 0.007% among 270,000; note: potency is the fitted concentration of half-maximal effect; % is set by controls: 0 for no effect and ±100 for the full control effect
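Quantitative HTS: GALK 5 nM, ATP 35 uM, galactose 100 uM, 1 h room temperature, then luciferase-based ATP detection.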
D1 ag: agonists of human D1 dopamine receptor; hit rate 1% among 360,000; HEK293 T-REx D1 cells, calcium flux, agonist mode; activation, % at 2 µM; AID 504660; in the data active = activation above about 30%; note: 0% is about no effect
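Inducible HEK293 T-REx D1 cells, force-coupled to calcium signalling, were plated at 4000 cells/well with tetracycline and held overnight at 30 C. After no-wash calcium dye loading, compound-evoked calcium rise over 180 s flagged agonists.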
An asterisk follows results filed as active; ? = inconclusive; . = no result given; ! = not confirmed by another sample. In the library only some 3.9% were active in any assay of this set; here they are far more common. Unless noted, calls come from the whole dose curve; as a rule, active = well fitted inhibition curve with a large enough effect; inconclusive = small, poorly fitted or top-dose-only effect, or effect the other way; inactive = flat fitted curve, though single readings scatter.

SMILES	D1 antag	D1 PAM	USP2a block	Eya2 phos inh	GALK inh	D1 ag
Cc1cc2nc3c(=O)n(C)c(=O)n(C)c3nc2cc1N=CN(C)C	-12	0	.	.	.	46*
CCc1cccc(C)c1NC(=O)c1cc(CN2CCCC2)on1	3	0	.	.	.	2
COc1ccccc1OCCCCn1c(C2CC(=O)N(c3ccccc3Cl)C2)nc2ccccc21 (configuration not stated)	3	-2	.	.	.	37*
CNc1snc(C)c1C(=O)OC(C)C(=O)NCc1ccccc1 (configuration not stated)	6	-1	0%	-6%	.	6
COC(=O)Cn1c(SCCOc2ccccc2OC)nc2ccccc21	3	-1	.	.	.	0
COc1ccc(C2C=C(c3ccccc3)Nc3nc(NC(=O)c4ccc(C)cc4)nn32)cc1 (configuration not stated)	19	-2	.	.	.	-1
CCc1ccc(C(=O)c2cn(CC(=O)Nc3cc(OC)ccc3OC)c3nc(C)ccc3c2=O)cc1	-49*	-2	.	.	.	7
Cc1ccc(S(=O)(=O)NCc2ccc3c(c2)OCO3)cc1C	-14	-6	-2%	-9%	-4%	-1
Cc1cc(C)c2c(c1)/C(=N/NS(=O)(=O)c1ccc(Br)cc1)CCC2	10	0	1%	-26%	-1%	3
COc1ccc(OCC(O)CN2CCN(c3ccccc3)CC2)cc1 (configuration not stated)	-13	-5	-2%	-6%	5%	7
CC(C)Cn1c(-c2ccc(Br)cc2)c[nH]c1=S	41	-12	4%	3%	-1%	43*
Cc1ccc(C2=NS(=O)(=O)N(C)C(C(=O)NC(C)c3ccccc3)=C2)cc1 (configuration not stated)	-43*	-6	0%	6%	.	3
Cc1cc(C(F)(F)F)nn1CC(=O)NNC(=S)Nc1ccc(F)cc1	-10	-2	2%	5%	1%	-2
O=C(COC(=O)c1ccc(O)cc1)Nc1cccc(S(=O)(=O)N2CCCCC2)c1	-3	-9	0%	?	1%	21
CC(=O)c1sc2nsc(SCCN3CCOCC3)c2c1N	1	1	9%	-4%	2%	7
CCc1cccc2cc3c(N)c(C(=O)Nc4ccc(S(=O)(=O)N5CCCC5)cc4)sc3nc12	12	0	11%	5%	-1%	60*
O=[N+]([O-])c1cc(-n2cnnn2)ccc1N1CCC(Cc2ccccc2)CC1	-35*	-3	1%	-17%	1%	-1
COc1cc2c(cc1OC)C(COc1cc(C)cc(C)c1)N(C(=O)c1ccc(S(=O)(=O)N3CCCC3)cc1)CC2 (configuration not stated)	2	1	.	.	.	2
CCN(c1ccccc1)S(=O)(=O)c1ccc(C(=O)Nc2cccc(C)n2)cc1	-35*	-8	-3%	4%	.	5
Cc1ccc(C(=O)NCC(=O)OC(C(=O)Nc2cc(C(F)(F)F)ccc2Cl)c2ccccc2)cc1 (configuration not stated)	11	1	.	.	.	2
COc1cc(OC)c(NC(=O)c2c3c(nc4ccccc24)C(=O)N(C2CCCCC2)C3)cc1Cl	22	-3	.	.	.	0
Cc1cccc(Cn2c(=O)n(CC3CCC(C(=O)N4CCOCC4)CC3)c(=O)c3sccc32)c1 (configuration not stated)	-3	-7	.	.	.	4
O=C(Cn1c(S(=O)(=O)Cc2ccccc2)nc2ccccc21)N1CCCCC1	-35*	.	2%	4%	3%	4
Cc1ccc(-c2csc(NC(=O)CSc3nc4ccccc4o3)n2)cc1	-35*	-4	6%	5%	3%	4
O=C(OCC(=O)N1CCCC1)c1ccc(S(=O)(=O)N2CCOCC2)cc1	10	0	1%	-5%	-1%	4
SMILES	D1 antag	D1 PAM	USP2a block	Eya2 phos inh	GALK inh	D1 ag
CCCOc1ccc(C(=O)NCC2OCCc3ccccc32)cc1 (configuration not stated)	-20	-4	.	.	.	-1
O=C(CNC(=O)C1CCCCC1)NNC(=O)c1ccccc1Br	-35*	-8	0%	3%	5%	2
NC(=O)c1ccc(NC(=O)COC(=O)C2(c3ccccc3F)CCCC2)cc1	-22	-6	1%	4%	9%	3
CCc1cc(=O)oc2c(C)c(OCC(=O)NCC3CCC(C(=O)O)CC3)ccc12 (configuration not stated)	-66*	-13	0%	6%	.	3
C/C(CC1(O)C(=O)N(Cc2ccccc2)c2ccccc21)=N\O (configuration not stated)	-12	-7	.	.	1%	1
Cc1nc(N2CCOCC2)c2c(C(=O)NCc3ccc(Cl)cc3)c(C)oc2n1	5	2	.	.	.	1
O=C(Nc1ccc(F)c(F)c1)c1ccc(F)c(S(=O)(=O)N2CCOCC2)c1	-33*	-3	0%	21%	-4%	15
N#C/C(=C\c1ccc([N+](=O)[O-])o1)c1nc2ccccc2[nH]1	10	-6	3%	7%	-3%	41*
O=S(=O)(O)c1nnc2sc3ccccc3n12	-36*	-2	-1%	10%	1%	2
Fc1ccc(NC(=S)N2N=CCC2c2ccccc2)cc1 (configuration not stated)	-2	-4	-7%	-1%	-1%	77*
N#C/C(=C\Nc1ccccc1O)c1nc2ccccc2o1	-36*	-7	-4%	-12%	0%	21
Clc1ccc(CSc2snnc2-c2ccccc2)c(Cl)c1	-10	-5	1%	4%	-1%	51*
COc1cc(CCC(=O)OCC(=O)c2ccc[nH]2)cc(OC)c1OC	-42*	.	0%	-5%	.	6
O=C(NC1CCCc2c1cnn2-c1ccc(F)cc1F)c1csnn1 (configuration not stated)	-31*	-2	1%	-7%	-9%	2
CCOc1cc(C(=O)Nc2ccccc2N2CCN(S(C)(=O)=O)CC2)cc(OCC)c1OCC	-64*	-4	4%	-11%	1%	1
O=C(CCSCc1ccc(Cl)cc1)NCc1ccc(F)cc1Cl	-33*	-3	.	.	.	10
COC(=O)c1ccc(/C=C/C(=O)c2ccc(OC)cc2)cc1	-38*	5	-1%	-6%	-1%	6
CC1(c2ccccc2)NC(=O)N(CC(=O)Nc2ccc3c(c2)OCO3)C1=O (configuration not stated)	6	-3	3%	-4%	-1%	3
COc1ccc(OCc2cc(C(=O)N(C)CC3CCCCO3)no2)c(Cl)c1 (configuration not stated)	3	0	1%	-18%	3%	2
CC(=O)c1ccc(NC(=O)Cn2ncc3c4ccccc4n(Cc4ccccc4)c3c2=O)cc1	13	4	.	.	.	3
CCOC(=O)c1c(S(=O)(=O)NCC(=O)N2CCN(c3ccccc3OC)CC2)c(C)n(C)c1C	-32*!	3	-1%	10%	-4%	0
N#C/C(=C(O)\C=C\c1ccccc1)c1nc2ccccc2[nH]1	-31*	-16	0%	-3%	.	3
